Measured values as given in PubChem BioAssay.
Calls of active or inactive are those of the source.

What was measured:
[1] = binders of probe aFSTL3 on microarray, primary screen, stem cell growth factor project, biochemical, small-molecule microarray, fluorescence 635/667 (AID 1064); settings: higher = more signal;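 note: measures binding of the biotinylated anti-FSTL3 antibody to printed compounds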
[2] = binders from COS7 lysate, DM2A8 probe, primary screen, torsin A project, cell lysate, small-molecule microarray, fluorescence 635/667 (AID 1065); settings: higher = more signal, COS7 lysate expressing mutant human TOR1A
[3] = binders of probe aFGF2 on microarray, primary screen, stem cell growth factor project, biochemical, small-molecule microarray, fluorescence 635/667 (AID 1067); settings: higher = more signal;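 note: measures binding of biotinylated aFGF2 protein to printed compounds on slides; z-score merges feature fluorescence and signal-to-noise across triplicate slides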
[4] = binders of probe aFGF10 on microarray, primary screen, stem cell growth factor project, biochemical, small-molecule microarray, fluorescence 635/667 (AID 1071); settings: higher = more signal;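 note: score merges 667 nm spot intensity and signal to noise from triplicate slides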
[5] = biological target: Neurogenic locus notch homolog protein 2 (Homo sapiens) (UniProt Q04721); test: Notch2 binders on small-molecule microarrays, primary screen, biochemical, small-molecule microarray, 635 nm fluorescence, stem cell growth factors (AID 1073); settings: Notch2 binding, higher = more signal
[6] = biological target: Pro-neuregulin-1, membrane-bound isoform (Homo sapiens) (UniProt Q02297); test: NRG1 binders on small-molecule microarrays, primary screen, psychiatric disease protein project, biochemical, small-molecule microarray, fluorescence 635/667 (AID 1075); settings: NRG1 binding, 635 nm fluorescence, higher = more signal;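 note: score combines 667 nm spot fluorescence with signal to noise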
[7] = tested on: Neuregulin-1 EGF-like domain; test: binders of neuregulin-1 EGF-like domain, primary screen, biochemical, small-molecule microarray, 635 nm fluorescence (AID 1081); settings: small-molecule microarray binding, higher = more signal;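 note: binding of the protein to compounds printed on small-molecule microarray slides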
[8] = FRG1 promoter luciferase signal modulators, primary screen, FRG1 inhibition for FSHD, cell-based, C2C12 myotubes, firefly/Renilla luciferase, luminescence (AID 1084); settings: higher = more signal, called active from +8 up or from −8 down
[9] = binders of probe aFST on microarray, primary screen, stem cell growth factor project, biochemical, small-molecule microarray, fluorescence 635/667 (AID 1086); settings: higher = more signal;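 note: score merges 667 nm fluorescence with signal-to-noise of each printed compound spot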
[10] = binders of probe aHhip on microarray, primary screen, stem cell growth factor project, biochemical, small-molecule microarray, fluorescence 635/667 (AID 1087); settings: higher = more signal;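 note: score merges spot fluorescence at 667nm with spot signal to noise ratio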
[11] = tested on: PRMT1 (protein arginine N-methyltransferase 1); test: PRMT1 binders on small-molecule microarrays, primary screen, biochemical, small-molecule microarray, 635 nm fluorescence (AID 1088); settings: small-molecule microarray binding, higher = more signal;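 note: binding of Prmt1 protein to compounds spotted on small-molecule microarray slides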
[12] = yeast growth modulation, basal conditions, primary screen, YJM789 clinical isolate, OD600, 24 h (AID 1089);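 note: growth of clinical yeast isolate S. cerevisiae YJM 789 seeded 1000 cells per well; test concentration not given here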; settings: S. cerevisiae YJM789 growth, higher = more signal, called active from +8 up or from −8 down
[13] = fission yeast growth modulation, primary screen, strain 972, OD600, 24 h, no modulator (AID 1090);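 note: basal condition with compound alone and no growth modifier present; test concentration not given here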; settings: S. pombe 972 growth, higher = more signal, called active from +8 up or from −8 down
[14] = S. cerevisiae growth modulation with rapamycin, primary screen, strain BY4716, OD600, 96 h (AID 1091); settings: higher = more signal, called active from +8 up or from −8 down; note: test concentration not given here
[15] = biological target: Torsin-1A-interacting protein 2 (Homo sapiens) (UniProt Q8NFQ8); test: LULL1 binders on small-molecule microarray, primary screen, cell lysate, human LULL1 lysate, 635/667 nm fluorescence (AID 1092); settings: hLULL1 lysate binding, 635 nm fluorescence, higher = more signal;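 note: probe is lysate of COS7 cells overexpressing human LULL1; score merges per-feature 667 nm fluorescence with signal-to-noise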
[16] = E. coli growth modulation, two-sided OD650, primary screen, E. coli filamentation project, strain DRC41, 24 h (AID 1093); settings: OD650, 24 h, higher = more signal, called active from +8 up or from −8 down;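 note: MC1000 strain lacking acrAB efflux and sulA so SOS filamentation is blocked; test concentration not given here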
[17] = small-molecule microarray binders of probe aLefty2, primary screen, biochemical, biotinylated probe, 635/667 nm fluorescence (AID 1094); settings: higher = more signal;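 note: score merges spot fluorescence near 667 nm with spot signal-to-noise ratio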
[18] = tested on: Noggin (protein binding on small-molecule microarray); test: Noggin binders on small-molecule microarray, primary screen, biochemical, 635/667 nm fluorescence (AID 1095); settings: 635 nm fluorescence, higher = more signal;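 note: score merges 667 nm feature fluorescence with signal to noise over triplicate slides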
[19] = biological target: Neurogenic locus notch homolog protein 3 (Homo sapiens) (UniProt Q9UM47); test: NOTCH3 binders on small-molecule microarray, primary screen, biochemical, 635/667 nm fluorescence (AID 1096); settings: NOTCH3 binding, 635 nm fluorescence, higher = more signal
[20] = small-molecule microarray binders of probe aEGFR, primary screen, biochemical, biotinylated probe, 635/667 nm fluorescence (AID 1097); settings: higher = more signal;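 note: probe is a biotinylated anti-EGFR antibody binding compounds printed on slides; score combines fluorescence near 667 nm and signal to noise of each spot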

Sequence of Torsin-1A-interacting protein 2 (Homo sapiens) (Q8NFQ8 whole entry, looked up): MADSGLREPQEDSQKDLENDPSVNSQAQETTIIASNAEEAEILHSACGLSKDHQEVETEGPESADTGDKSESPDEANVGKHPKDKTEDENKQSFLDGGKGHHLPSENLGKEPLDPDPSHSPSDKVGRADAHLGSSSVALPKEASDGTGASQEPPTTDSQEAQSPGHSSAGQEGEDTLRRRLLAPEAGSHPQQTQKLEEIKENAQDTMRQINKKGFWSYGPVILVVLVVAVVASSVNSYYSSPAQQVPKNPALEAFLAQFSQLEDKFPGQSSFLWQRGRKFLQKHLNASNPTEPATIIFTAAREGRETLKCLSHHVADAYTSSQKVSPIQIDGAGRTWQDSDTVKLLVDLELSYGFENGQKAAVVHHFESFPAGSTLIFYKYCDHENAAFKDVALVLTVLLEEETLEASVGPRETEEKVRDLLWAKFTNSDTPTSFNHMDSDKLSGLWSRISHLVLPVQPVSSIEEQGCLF
Sequence of Neurogenic locus notch homolog protein 2 (Homo sapiens) (Q04721 whole entry, looked up, canonical isoform): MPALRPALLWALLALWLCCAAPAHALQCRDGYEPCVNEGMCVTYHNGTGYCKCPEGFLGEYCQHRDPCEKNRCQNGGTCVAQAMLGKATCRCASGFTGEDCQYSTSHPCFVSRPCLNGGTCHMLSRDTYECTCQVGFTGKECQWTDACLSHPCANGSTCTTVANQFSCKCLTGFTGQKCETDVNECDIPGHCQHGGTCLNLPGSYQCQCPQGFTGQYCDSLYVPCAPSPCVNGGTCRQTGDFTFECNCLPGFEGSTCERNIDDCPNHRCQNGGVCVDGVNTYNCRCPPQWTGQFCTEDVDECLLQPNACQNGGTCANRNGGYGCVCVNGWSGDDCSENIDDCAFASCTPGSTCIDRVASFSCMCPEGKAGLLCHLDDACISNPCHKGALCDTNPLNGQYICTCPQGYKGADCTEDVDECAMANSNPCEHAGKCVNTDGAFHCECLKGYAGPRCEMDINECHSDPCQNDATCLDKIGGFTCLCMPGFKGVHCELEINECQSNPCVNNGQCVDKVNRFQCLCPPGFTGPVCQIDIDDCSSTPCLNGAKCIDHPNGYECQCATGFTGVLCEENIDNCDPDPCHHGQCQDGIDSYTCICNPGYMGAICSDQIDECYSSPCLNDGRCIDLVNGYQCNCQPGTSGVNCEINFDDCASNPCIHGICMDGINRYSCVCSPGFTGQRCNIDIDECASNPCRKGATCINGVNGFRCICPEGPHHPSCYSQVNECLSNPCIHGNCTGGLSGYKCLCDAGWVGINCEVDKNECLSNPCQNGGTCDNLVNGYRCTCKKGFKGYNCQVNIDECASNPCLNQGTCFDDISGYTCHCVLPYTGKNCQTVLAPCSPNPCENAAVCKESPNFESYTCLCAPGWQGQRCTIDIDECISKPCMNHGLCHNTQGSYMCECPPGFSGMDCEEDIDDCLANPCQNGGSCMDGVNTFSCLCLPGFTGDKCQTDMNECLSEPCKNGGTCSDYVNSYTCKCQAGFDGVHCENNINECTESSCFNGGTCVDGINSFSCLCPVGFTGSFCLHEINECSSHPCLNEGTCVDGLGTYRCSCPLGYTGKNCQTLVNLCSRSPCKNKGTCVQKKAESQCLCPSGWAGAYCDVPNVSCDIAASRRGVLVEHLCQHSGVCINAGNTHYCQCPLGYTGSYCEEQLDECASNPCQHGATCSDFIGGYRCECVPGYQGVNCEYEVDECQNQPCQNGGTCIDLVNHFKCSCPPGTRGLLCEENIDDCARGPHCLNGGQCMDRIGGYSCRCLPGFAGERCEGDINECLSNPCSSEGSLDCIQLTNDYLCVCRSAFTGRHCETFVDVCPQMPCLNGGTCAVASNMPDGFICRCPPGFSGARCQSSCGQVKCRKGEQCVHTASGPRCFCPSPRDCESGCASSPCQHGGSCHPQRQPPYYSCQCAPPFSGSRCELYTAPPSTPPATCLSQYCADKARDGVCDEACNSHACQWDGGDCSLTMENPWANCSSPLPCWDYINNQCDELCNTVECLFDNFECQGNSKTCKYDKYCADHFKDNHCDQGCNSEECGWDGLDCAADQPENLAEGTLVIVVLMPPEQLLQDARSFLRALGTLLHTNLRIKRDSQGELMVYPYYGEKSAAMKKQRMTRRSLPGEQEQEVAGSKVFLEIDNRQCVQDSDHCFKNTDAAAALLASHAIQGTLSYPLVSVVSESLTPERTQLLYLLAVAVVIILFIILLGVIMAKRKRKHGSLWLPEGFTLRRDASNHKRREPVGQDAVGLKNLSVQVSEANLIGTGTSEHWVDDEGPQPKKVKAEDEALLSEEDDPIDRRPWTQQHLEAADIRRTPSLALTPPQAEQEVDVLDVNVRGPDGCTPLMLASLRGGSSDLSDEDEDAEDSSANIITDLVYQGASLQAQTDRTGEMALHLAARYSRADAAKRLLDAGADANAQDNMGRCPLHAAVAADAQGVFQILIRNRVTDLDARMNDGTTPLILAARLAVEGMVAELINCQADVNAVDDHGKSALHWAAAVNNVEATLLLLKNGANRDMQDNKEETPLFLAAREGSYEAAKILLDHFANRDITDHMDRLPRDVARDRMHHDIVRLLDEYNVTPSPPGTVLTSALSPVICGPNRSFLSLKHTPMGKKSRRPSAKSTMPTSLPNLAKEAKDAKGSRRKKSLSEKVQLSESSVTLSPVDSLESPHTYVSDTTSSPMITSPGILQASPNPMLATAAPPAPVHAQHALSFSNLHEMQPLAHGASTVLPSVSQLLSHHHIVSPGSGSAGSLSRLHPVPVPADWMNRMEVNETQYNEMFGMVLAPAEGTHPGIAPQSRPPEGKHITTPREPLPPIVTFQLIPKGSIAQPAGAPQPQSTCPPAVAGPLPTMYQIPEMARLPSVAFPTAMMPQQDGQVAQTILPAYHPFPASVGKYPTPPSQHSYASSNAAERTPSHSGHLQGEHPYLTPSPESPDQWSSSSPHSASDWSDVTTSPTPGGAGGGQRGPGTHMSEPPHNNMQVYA
Sequence of Pro-neuregulin-1, membrane-bound isoform (Homo sapiens) (Q02297 whole entry, looked up, the tested form may be a part, canonical isoform): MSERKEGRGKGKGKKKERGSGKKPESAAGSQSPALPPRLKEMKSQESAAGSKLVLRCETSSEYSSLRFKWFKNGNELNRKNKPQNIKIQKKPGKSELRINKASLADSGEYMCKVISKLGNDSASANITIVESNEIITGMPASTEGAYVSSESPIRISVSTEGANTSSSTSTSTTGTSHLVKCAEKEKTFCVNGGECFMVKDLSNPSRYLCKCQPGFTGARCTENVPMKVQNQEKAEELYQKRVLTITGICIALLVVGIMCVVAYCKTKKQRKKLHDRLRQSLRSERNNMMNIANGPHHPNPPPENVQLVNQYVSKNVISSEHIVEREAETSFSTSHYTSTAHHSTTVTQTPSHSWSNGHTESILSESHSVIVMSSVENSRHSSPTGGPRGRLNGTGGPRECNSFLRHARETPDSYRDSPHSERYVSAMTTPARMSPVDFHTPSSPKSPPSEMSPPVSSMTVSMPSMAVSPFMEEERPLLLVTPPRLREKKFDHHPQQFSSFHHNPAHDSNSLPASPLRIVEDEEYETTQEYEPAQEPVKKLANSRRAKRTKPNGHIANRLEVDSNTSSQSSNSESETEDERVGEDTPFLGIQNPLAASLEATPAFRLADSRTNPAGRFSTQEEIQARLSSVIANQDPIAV

SMILES	composite z-score [1]	composite z-score [2]	composite z-score [3]	composite z-score [4]	composite z-score [5]	composite z-score [6]	composite z-score [7]	z-score [8]	composite z-score [9]	composite z-score [10]	composite z-score [11]	z-score [12]	z-score [13]	z-score [14]	composite z-score [15]	z-score [16]	composite z-score [17]	composite z-score [18]	composite z-score [19]	composite z-score [20]
CO[C@H]1O[C@H](CO)[C@@H](OC(=O)Nc2cccc(F)c2)[C@H](OC(=O)Nc2ccc3c(c2)OCO3)[C@H]1OC(=O)Nc1ccc2c(c1)OCO2	-0.382	0.755	0.0094	0.358	0.893	0.958	1.17	6.24 (inactive)	-0.253	-0.201	1.55	1.38 (inactive)	1.29 (inactive)	1.6 (inactive)	3.25	1.76 (inactive)	-0.0025	1.07	0.649	-0.142
CC(C)(C)OC(=O)CC[C@]1(C(=O)O)COC(c2ccc(OCCCO)cc2)=N1	0.303	2.38	-0.0279	-0.011	0.541	1.98	1.45	0.394 (inactive)	0.556	-0.0296	-1.22	0.923 (inactive)	0.179 (inactive)	0.197 (inactive)	1.29	-0.079 (inactive)	0.12	-1.09	-0.463	-0.0575
COCCCNC(=O)[C@]1(Cc2ccccc2)N=C(c2ccc(OCCCO)cc2)O[C@@H]1c1ccccc1N=[N+]=[N-]	0.29	1.54	0.12	0.632	1.02	0.725	1.2	-0.309 (inactive)	1.47	-0.0994	1.56	-0.499 (inactive)	-0.357 (inactive)	1.37 (inactive)	3.16	0.49 (inactive)	-0.02	1.67	1.15	-0.0238
COC(=O)[C@@]1(Cc2ccc(F)cc2)[C@H]2c3cc(C(=O)N4CCCC4)n(Cc4ccccc4)c3C[C@H]2CN1C(=O)c1ccccc1	0.106	-0.663	0.0451	0.19	1.56	1.83	1.12	1.2 (inactive)	1.23	0.0578	-0.101	-0.136 (inactive)	1.31 (inactive)	1.24 (inactive)	3.22	0.21 (inactive)	0.391	-0.486	0.783	0.0953
COc1ccc(CCNC(=O)[C@@H]2c3ccccc3C(=O)N(Cc3ccccc3C(F)(F)F)[C@H]2c2ccc(CO)cc2)cc1	0.114	1.02	0.0292	0.0105	-0.354	1.2	0.472	-0.646 (inactive)	-0.211	-0.134	0.77	-0.0666 (inactive)	0.057 (inactive)	-0.0429 (inactive)	2.92	0.415 (inactive)	0.0258	-0.185	-0.0818	-0.216
NC(=O)NCC#Cc1ccc2c(c1)[C@]1(C(=O)N2)[C@H](c2ccc(O)cc2)N2[C@H](c3ccccc3)[C@H](c3ccccc3)OC(=O)[C@H]2[C@@H]1C(=O)NC[C@H](O)c1ccccc1	1.38	-1.23	-0.132	-1.17	-1.17	0.831	-0.18	-0.0208 (inactive)	-0.268	0.172	-0.0161	-0.195 (inactive)	0.207 (inactive)	-0.0001 (inactive)	-0.383	0.821 (inactive)	-0.0435	-2.14	-0.91	-0.276
COCCOC(=O)N1C(=O)[C@@]2(c3cc(C#CCC(C(=O)OC)C(=O)OC)ccc31)[C@H](c1ccc(OCCO)cc1)N1[C@H](c3ccccc3)[C@H](c3ccccc3)OC(=O)[C@H]1[C@@H]2C(N)=O	-0.564	-0.461	-0.116	0.245	1.15	0.928	1.22	-0.441 (inactive)	0.78	0.35	1.51	1.47 (inactive)	0.561 (inactive)	4.48 (inactive)	3.22	0.237 (inactive)	0.011	0.543	1.13	-0.0238
Cc1ccc(-c2cccc(=O)o2)cc1	0.139	-0.549	-0.0973	-0.304	-0.351	-0.411	-0.596	5.3 (inactive)	0.121	-0.353	-0.0072	-1.91 (inactive)	-1.56 (inactive)	1 (inactive)	-0.606	0.0307 (inactive)	-0.183	-0.175	-0.312	-0.105
COc1ccc([Si](C)(C)[C@@H]2[C@@H](CCO)O[C@]3(C(=O)N(Cc4ccc(N5C(=O)c6ccccc6Oc6ccccc65)cc4)c4ccccc43)[C@H]2C)cc1	0.197	-0.589	-0.106	-0.124	-0.323	1.09	0.736	-1.69 (inactive)	-0.0716	-0.0324	0.106	3.36 (inactive)	0.262 (inactive)	37.6 (active)	-0.49	0.045 (inactive)	-0.0359	-0.0905	0.18	-0.241
O=C(C=C(CC(O)c1cccc(Cl)c1)OCCF)OCCF (stereo not given)	0.876	-0.824	-0.154	-0.694	-1.02	-0.0066	-0.19	-4.54 (inactive)	0.0462	0.0596	-1.87	-2.44 (inactive)	0.291 (inactive)	-0.582 (inactive)	0.0714	-0.106 (inactive)	-0.166	-1.22	-1.11	-0.128
CC(C)c1ccc(NN2C(C(O)c3cccs3)C=CC3C(=O)N(c4ccccc4)C(=O)C32)cc1 (stereo not given)	0.222	-0.14	0.117	0.353	1.66	1.54	1.19	-1.87 (inactive)	0.979	0.122	1.54	0.354 (inactive)	0.758 (inactive)	0.331 (inactive)	3.36	-1.14 (inactive)	0.453	-0.0307	1.06	0.08
COc1ccccc1CN1C(=O)c2ccccc2[C@@H](C(=O)NCC(C)C)[C@@H]1c1ccc(CO)cc1	0.482	-0.117	0.0342	-0.0779	1.07	0.869	0.7	-1.97 (inactive)	0.0346	-0.0994	-0.106	0.444 (inactive)	-0.288 (inactive)	0.125 (inactive)	2.18	0.0616 (inactive)	-0.0042	-0.081	-0.222	-0.0398
OCCCC1=CC(c2cccs2)N(Cc2cccc(OC(F)(F)F)c2)CC1 (stereo not given)	-0.24	-0.487	-0.11	-0.331	-0.763	-0.222	0.44	0.67 (inactive)	-0.941	0.0401	0.532	-2.28 (inactive)	-14.6 (active)	1.15 (inactive)	0.365	-0.15 (inactive)	-0.0998	0.0008	-0.602	-0.115
O=C1O[C@H](c2ccccc2)[C@H](c2ccccc2)N2[C@H]1[C@@H](C(=O)N1CCCCCCC1)[C@]1(C(=O)Nc3ccc(C#CCCO)cc31)[C@H]2c1ccc(OCCO)cc1	3.51	2.79	0.972	1.49	1.76	2.84	1.35	-0.409 (inactive)	3.33	2.53	1.56	1.55 (inactive)	-0.0863 (inactive)	3.73 (inactive)	5.06	0.669 (inactive)	1.6	2.36	1.01	1.28
C#CCNS(=O)(=O)N(C)C	-0.49	0.0943	-0.0291	0.276	0.707	0.174	0.774	-0.533 (inactive)	-0.136	0.208	0.392	1.24 (inactive)	0.783 (inactive)	0.689 (inactive)	0.43	0.663 (inactive)	-0.139	0.4	0.579	-0.054
CC1C=C(CCCO)C=C(C(=O)OCCS(C)(=O)=O)C(C(=O)OCCS(C)(=O)=O)=CN1Cc1cccc(OC(F)(F)F)c1 (stereo not given)	-0.228	0.21	-0.0379	0.203	0.707	2.08	1.14	0.416 (inactive)	0.106	-0.0645	0.482	-1.27 (inactive)	-2.49 (inactive)	-0.0014 (inactive)	3.11	-0.436 (inactive)	0.0057	0.0266	0.379	-0.0418
COc1ccc([Si](C)(C)[C@H]2[C@H](CCn3cc(CCO)nn3)O[C@@]3(C(=O)N(Cc4cccc(N5C(=O)c6cccc7cccc5c67)c4)c4ccccc43)[C@@H]2C)cc1	-0.201	0.603	-0.105	0.906	0.45	0.772	0.862	-3.54 (inactive)	0.395	1.55	1.46	0.502 (inactive)	0.903 (inactive)	27.7 (active)	2.2	0.921 (inactive)	-0.288	1.03	0.79	-0.142
Cc1cc(C)c(C(O)C2C=CC3C(=O)N(c4ccccc4)C(=O)C3N2Nc2ccc([N+](=O)[O-])cc2)c(C)c1 (stereo not given)	0.0096	0.129	0.0748	0.453	1.68	1.9	1.36	-0.625 (inactive)	1.51	-0.223	1.54	-0.695 (inactive)	0.957 (inactive)	2.16 (inactive)	3.73	0.356 (inactive)	0.216	0.525	1.02	0.0225
Cc1ccc(S[C@]2(C(=O)O)CC(=O)N(Cc3ccccc3C(F)(F)F)[C@@H]2c2ccc(CO)cc2)cc1	0.405	-0.138	-0.172	-0.338	-1.11	-0.343	0.508	-0.383 (inactive)	-0.49	-0.374	0.667	0.517 (inactive)	0.13 (inactive)	0.124 (inactive)	1.87	0.301 (inactive)	-0.0732	-1.06	-1.34	-0.225
COC(=O)C(CC#Cc1ccc2c(c1)[C@]1(C(=O)N2)[C@H](c2ccccc2OCCO)N2[C@H](c3ccccc3)[C@H](c3ccccc3)OC(=O)[C@H]2[C@@H]1C(=O)Nc1nc2ccccc2s1)C(=O)OC	-0.214	0.675	0.0563	0.605	1.05	1.47	1.26	1.94 (inactive)	0.446	0.0329	1.52	2.11 (inactive)	1.03 (inactive)	1.36 (inactive)	2.93	-0.724 (inactive)	-0.0699	1.24	1.15	-0.0688
